# Assay results published in the supplement of paper PMC9446081.
# In all, about 39,000 compounds went through this assay and about 220 (0.56%) showed activity. Only a selection was taken, and actives are over-represented in it overall. Values without a mark were called inactive.
# System: Escherichia coli K-12 BW25113
# Assay: relative growth (OD600 normalised to plate interquartile mean) (fraction); higher = less growth inhibition, active = 0.2 or less
# Conditions: 50 µM; LB; incubation time: overnight (16-24 h)
# 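Note: Wild-type cells incubated without shaking, value is the mean of two biological replicates.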
row,Compound,relative growth
1,CC(=O)N(C)C[C@@H]1Oc2ncc(C#C[C@@H](C)O)cc2C(=O)N([C@@H](C)CO)C[C@H]1C,1.01
2,C[C@@H]1CN([C@H](C)CO)C(=O)c2cc(NS(=O)(=O)c3ccc(F)cc3)ccc2O[C@@H](C)CCCCO[C@@H]1CN(C)C(=O)C1CCCCC1,0.993
3,NC[C@H]1O[C@H](O[C@H]2[C@H](O[C@@H]3O[C@H](CO)[C@@H](O)[C@H]3O)[C@@H](O)[C@H](N)C[C@@H]2N)[C@H](N)[C@@H](O)[C@@H]1O,0.515
4,Cc1ccc(S(=O)(=O)Nc2ccc3c(c2)C(=O)N([C@@H](C)CO)C[C@@H](C)[C@@H](CN(C)C(=O)Nc2cccc4ccccc24)OCCCC[C@@H](C)O3)cc1,0.998
5,Cc1noc(C)c1NC(=O)Nc1ccc2c(c1)C(=O)N([C@H](C)CO)C[C@H](C)[C@@H](CN(C)C(=O)Nc1ccc(F)cc1)OCCCC[C@@H](C)O2,0.985
6,C[C@@H]1CCCCO[C@@H](CN(C)S(=O)(=O)c2cccs2)[C@@H](C)CN([C@H](C)CO)C(=O)c2cc(NC(=O)Nc3ccccc3)ccc2O1,1.02
7,C[C@@H]1CN([C@@H](C)CO)C(=O)Cc2cc(NS(=O)(=O)c3ccc(F)cc3)ccc2O[C@@H]1CN(C)S(C)(=O)=O,1
8,Cc1noc(C)c1NC(=O)N(C)C[C@H]1OCCCC[C@@H](C)Oc2ccc(NS(=O)(=O)c3ccccc3)cc2C(=O)N([C@@H](C)CO)C[C@H]1C,1.01
9,C[C@@H]1CN([C@H](C)CO)C(=O)c2cccc(NC(=O)Nc3cccc4ccccc34)c2O[C@H]1CN(C)S(=O)(=O)c1ccccc1,0.987
10,O=C(NO)c1cn(CC(=O)N2CCC3(CC2)C(=O)NCN3c2ccccc2)nn1,0.94
11,Nc1nc(=O)c2ncn(COCCO)c2[nH]1,1
12,CC(C)(ON=C(C(=O)NC1C(=O)N2C(C(=O)[O-])=C(C[n+]3ccccc3)CSC12)c1csc(N)n1)C(=O)O (stereo not drawn),0.0511 (active)
13,O=c1nc[nH]c2n[nH]cc12,1.03
14,C[C@@H]1CN([C@H](C)CO)C(=O)c2cccc(NS(C)(=O)=O)c2O[C@H]1CN(C)C(=O)NC1CCCCC1,1.01
15,COCCc1nc2c([nH]1)c(=O)n(C)c(=O)n2C,0.97
16,CCCc1nc2c(=O)n(C)c(=O)[nH]c2n1C,0.999
17,C[C@H]1COc2c(C3(N)CC3)c(F)cc3c(=O)c(C(=O)O)cn1c23,0.0591 (active)
18,Cc1noc(C)c1NC(=O)N(C)C[C@H]1Oc2c(NC(=O)C3CC3)cccc2C(=O)N([C@H](C)CO)C[C@@H]1C,1
19,COc1ccc([Si](C)(C)[C@H]2[C@H](CCOC(=O)NCCCCCC(=O)NO)O[C@]3(C(=O)N(Cc4cccc(N5CCCCC5=O)c4)c4ccccc43)[C@@H]2C)cc1,1.02
20,C[C@H]1CN([C@@H](C)CO)C(=O)Cc2cc(NS(=O)(=O)c3ccccc3)ccc2O[C@@H]1CN(C)S(C)(=O)=O,0.961
21,C[C@H](CO)N1C[C@H](C)[C@@H](CN(C)Cc2ccccc2)OCCCC[C@H](C)Oc2ccc(NC(=O)CCC(F)(F)F)cc2C1=O,0.999
22,Cc1ccc(S(=O)(=O)N(C)C[C@@H]2Oc3c(NC(=O)Nc4cccc5ccccc45)cccc3C(=O)N([C@H](C)CO)C[C@@H]2C)cc1,1
23,Nc1nc(/C(=C/CC(=O)O)C(=O)N[C@@H]2C(=O)N3C(C(=O)O)=CCS[C@H]23)cs1,1.01
24,O=C(C[C@H]1C[C@@H]2c3cc(NC(=O)C4CCOCC4)ccc3O[C@@H]2[C@@H](CO)O1)NCc1cc(F)ccc1F,0.984
25,CCn1cc(C(=O)O)c(=O)c2cnc(N3CCNCC3)nc21,0.05 (active)
26,C[C@H]1CCCCO[C@H](CN(C)S(=O)(=O)c2cn(C)cn2)[C@@H](C)CN([C@@H](C)CO)C(=O)c2cc(NS(=O)(=O)c3cn(C)cn3)ccc2O1,0.995

row,Compound,relative growth
1,O=C(C[C@@H]1C[C@@H]2c3cc(NS(=O)(=O)c4ccc(F)cc4)ccc3O[C@@H]2[C@H](CO)O1)NC1CCCC1,0.992
2,C[C@H]1CN([C@@H](C)CO)C(=O)c2cc(NC(=O)Nc3ccc(F)cc3)ccc2O[C@H]1CN(C)S(C)(=O)=O,1.02
3,C[C@H]1CN([C@@H](C)CO)C(=O)c2c(c3ccccc3n2C)-c2ccccc2CO[C@@H]1CN(C)S(=O)(=O)c1ccc(C(F)(F)F)cc1,1
4,O=c1[nH]c(=O)n([C@@H]2C[C@@H](O)[C@@H](CO)O2)cc1F,0.0303 (active)
5,C[C@@H]1CN([C@H](C)CO)C(=O)c2ccccc2-c2ccccc2CO[C@@H]1CN(C)C(=O)Nc1cccc(F)c1,1.01
6,CO/N=C(\C(=O)N[C@@H]1C(=O)N2C(C(=O)O)=C(CSc3nnnn3C)CS[C@H]12)c1csc(N)n1,0.0456 (active)
7,COc1ccc(S(=O)(=O)N2C[C@H](O)COC[C@@H]3O[C@@H](CC(=O)NCCCN4CCOCC4)CC[C@H]32)cc1,0.999
8,Fc1cccc2c(Cl)ccnc12,0.976
9,CN(C)c1cc(NC(=O)CNC(C)(C)C)c(O)c2c1CC1CC3C(N(C)C)C(O)=C(C(N)=O)C(=O)C3(O)C(O)=C1C2=O (stereo not drawn),1.06
10,CN[C@H]1[C@@H](O[C@H]2[C@@H](O[C@H]3[C@@H](O)[C@@H](O)[C@@H](NC(=N)N)[C@@H](O)[C@@H]3NC(=N)N)O[C@@H](C)[C@@]2(O)C=O)O[C@@H](CO)[C@@H](O)[C@@H]1O.CN[C@H]1[C@@H](O[C@H]2[C@@H](O[C@H]3[C@@H](O)[C@@H](O)[C@@H](NC(=N)N)[C@@H](O)[C@@H]3NC(=N)N)O[C@@H](C)[C@@]2(O)C=O)O[C@@H](CO)[C@@H](O)[C@@H]1O.O=S(=O)(O)O.O=S(=O)(O)O.O=S(=O)(O)O,0.372
11,C[C@H](CO)N1C[C@H](C)[C@@H](CN(C)Cc2cccc(F)c2)Oc2cc(C#CC3CC3)ccc2S1(=O)=O,1.04
12,CC1CN(c2c(F)c(F)c3c(=O)c(C(=O)O)cn(C4CC4)c3c2F)CC(C)N1 (stereo not drawn),0.0486 (active)
13,COc1ccc(CN(C)C[C@H]2OCCCC[C@H](C)Oc3ccc(NS(=O)(=O)c4ccc(C)cc4)cc3C(=O)N([C@@H](C)CO)C[C@@H]2C)cc1,0.982
14,COc1ccc(C#Cc2ccc3c(c2)O[C@@H](CN(C)C(C)=O)[C@@H](C)CN([C@@H](C)CO)S3(=O)=O)cc1,1.03
15,COc1cc2c(cc1OC)CN(CCc1ccc(NC(=O)c3cc(OC)c(OC)cc3NC(=O)c3cnc4ccccc4c3)cc1)CC2,0.965
16,COc1cc(CN)cc(OC)c1OC,1
17,O=C(O)c1cn(C2CC2)c2cc(N3CCNCC3)c(F)cc2c1=O,0.0478 (active)
18,C[C@@H]1CN([C@H](C)CO)C(=O)c2cccc(NC(=O)C3CCOCC3)c2O[C@H]1CN(C)Cc1ccc(-c2ccccc2)cc1,1
19,COC(=O)c1c(C)cc(OC(=O)c2c(C)cc(O)c(C=O)c2O)c(C)c1O,0.867
20,Cc1noc(C)c1NC(=O)N(C)C[C@@H]1Oc2ncc(C#CCN(C)C)cc2C(=O)N([C@H](C)CO)C[C@@H]1C,0.979
21,O=C(C[C@@H]1CC[C@@H](NS(=O)(=O)c2ccc(F)cc2)[C@@H](CO)O1)N1CCC(Cc2ccccc2)CC1,0.987
22,CON=C(C(=O)N[C@@H]1C(=O)N2C(C(=O)OCOC(=O)C(C)(C)C)=C(C=Cc3scnc3C)CS[C@H]12)c1csc(N)n1,0.0386 (active)
23,COc1ccc(S(=O)(=O)Nc2ccc3c(c2)C(=O)N([C@@H](C)CO)C[C@H](C)[C@@H](CN(C)S(=O)(=O)c2cn(C)cn2)OCCCC[C@H](C)O3)cc1,0.994
24,Cc1noc(C)c1NC(=O)N(C)C[C@H]1Oc2ccc(NC(=O)Nc3ccc(C(F)(F)F)cc3)cc2CC(=O)N([C@H](C)CO)C[C@H]1C,0.935
25,Cc1ccc(S(=O)(=O)N(C)C[C@@H]2OCCCC[C@H](C)Oc3ccc(NC(=O)Nc4ccc(F)cc4)cc3C(=O)N([C@H](C)CO)C[C@H]2C)cc1,0.983
26,COc1cc(N2CCC3(CC2)CNC(=O)CO3)ncn1,0.968

row,Compound,relative growth
1,C[C@@H]1CCCCO[C@H](CN(C)S(=O)(=O)c2ccc(Cl)cc2)[C@H](C)CN([C@@H](C)CO)C(=O)c2cc(NC(=O)c3ccncc3)ccc2O1,0.997
2,CCC=C(C(=O)NC1C(=O)N2C(C(=O)OCOC(=O)C(C)(C)C)=C(COC(N)=O)CSC12)c1csc(N)n1.Cl (stereo not drawn),0.0724 (active)
3,C[C@@H]1CN([C@@H](C)CO)C(=O)c2cc(NC(=O)Nc3ccc(C(F)(F)F)cc3)ccc2O[C@H]1CN(C)C(=O)Nc1cccc2ccccc12,1.01
4,CN(C)[C@@H]1C(=O)[C@@H](C(N)=O)C(=O)[C@@]2(O)C(=O)[C@@H]3C(=O)c4c(O)c(NC(=O)CN5CCCC5)cc(F)c4C[C@H]3C[C@@H]12,0.0357 (active)
5,CCOc1ccc2c(c1)-c1c(ssc1=S)C(C)(C)N2C,0.993
6,COCC#Cc1ccc2c(c1)O[C@@H](CN(C)S(=O)(=O)c1ccc(C)cc1)[C@@H](C)CN([C@H](C)CO)S2(=O)=O,1.02
7,C[C@H](CO)N1C[C@H](C)[C@@H](CN(C)C(=O)Nc2ccc(F)cc2)OCc2ccccc2-c2ccccc2C1=O,0.975
8,CC(C)(C)CC(C)(C)c1ccc(OCCOCC[N+](C)(C)Cc2ccccc2)cc1.[Cl-],0.0469 (active)
9,CN(C)[C@@H]1C(=O)C(C(=O)NCN2CCCC2)=C(O)[C@@]2(O)C(O)=C3C(=O)c4c(O)cccc4[C@@](C)(O)[C@H]3C[C@@H]12,0.516
10,C[C@H]1CCCCO[C@H](CN(C)Cc2ccncc2)[C@@H](C)CN([C@@H](C)CO)C(=O)c2cc(NC(=O)C3CCCCC3)ccc2O1,0.956
11,Cc1ccc(S(=O)(=O)N(C)C[C@H]2OCCCC[C@@H](C)Oc3ccc(NC(=O)Nc4c(C)noc4C)cc3C(=O)N([C@@H](C)CO)C[C@@H]2C)cc1,0.961
12,C[C@H]1CN([C@@H](C)CO)S(=O)(=O)c2ccc(C3=CCCCC3)cc2O[C@H]1CN(C)Cc1cncnc1,1.02
13,CO[C@@H]1CN(C)C(=O)c2ccc(NC(=O)C3CCOCC3)cc2OC[C@@H](C)N(CC2CCOCC2)C[C@H]1C,1.02
14,C[C@H](CO)N1C[C@H](C)[C@H](CN(C)S(=O)(=O)c2ccccc2)Oc2ccc(NC(=O)C3CC3)cc2CC1=O,1
15,CC(C)NC(=O)Nc1ccc2c(c1)C(=O)N([C@H](C)CO)C[C@@H](C)[C@H](CN(C)Cc1ccc(C(F)(F)F)cc1)OCCCC[C@@H](C)O2,1.02
16,O=C(NN=Cc1ccc([N+](=O)[O-])o1)c1ccc(O)cc1,0.973
17,Cc1noc(C)c1S(=O)(=O)Nc1cccc2c1O[C@H](CN(C)S(=O)(=O)c1cccs1)[C@H](C)CN([C@@H](C)CO)C2=O,1
18,COC[C@H](C)N1C[C@H](C)[C@@H](CN(C)Cc2ccc(Oc3ccccc3)cc2)Oc2c(NC(=O)c3ccncc3)cccc2C1=O,1
19,COCCNC(=O)C[C@@H]1C[C@@H]2c3cc(NS(C)(=O)=O)ccc3O[C@@H]2[C@H](CO)O1,1
20,CN(C)CCCNC(=O)C[C@@H]1CC[C@@H]2[C@H](COc3ccc(NS(C)(=O)=O)cc3C(=O)N2C)O1,1
21,Cc1ccc(NC(=O)C[C@@H](N)C(=O)O)cc1,1.01
22,N[C@H]1CCN(c2nc3c(cc2F)c(=O)c(C(=O)O)cn3-c2ccc(F)cc2F)C1,0.17 (active)
23,CCCCCCCCCC(=O)N[C@@H](Cc1c[nH]c2ccccc12)C(=O)N[C@H](CC(N)=O)C(=O)N[C@@H](CC(=O)O)C(=O)N[C@@H]1C(=O)NCC(=O)N[C@@H](CCCN)C(=O)N[C@@H](CC(=O)O)C(=O)N[C@H](C)C(=O)N[C@@H](CC(=O)O)C(=O)NCC(=O)N[C@H](CO)C(=O)N[C@@H]([C@H](C)CC(=O)O)C(=O)N[C@@H](CC(=O)c2ccccc2N)C(=O)O[C@@H]1C,0.952
24,C[C@H]1CN([C@@H](C)CO)C(=O)Cc2cc(NC(=O)C3CCCCC3)ccc2O[C@@H]1CN(C)S(C)(=O)=O,0.992
25,O=C(C[C@H]1C[C@@H]2c3cc(NS(=O)(=O)c4ccc(F)cc4)ccc3O[C@@H]2[C@@H](CO)O1)NCc1ccccn1,1.01
26,C[C@H]1CN([C@@H](C)CO)C(=O)Cc2cc(NC(=O)NC3CCCCC3)ccc2O[C@H]1CN(C)Cc1ccc(Oc2ccccc2)cc1,1.03
